# Compound activity from PubChem.
# ELG1 DNA repair: ELG1-dependent DNA repair inhibition. Potency, µM (top dose mostly 46.1 µM), for inactives: at the highest dose activity change, negative = inhibition, most hits filed as inhibitors. HEK293T ELG1-luciferase reporter, luminescence, 16 h; DNA damage induced by 5-fluorouridine. 330,000 compounds, 2.3% hits; further: on the % scale 0 is the no-effect control and ±100 the full control effect; nearly all actives have a fitted effect of over 55% in size
#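 In this reporter screen, reduction of luminescence relative to DMSO vehicle indicated activity. Compounds and 5-fluorouridine were added together to 2,000 cells per well, incubated for 16 hr at 37 °C, then developed with ONE-Glo.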
# SW480 rerep: induces DNA re-replication in SW480 colon adenocarcinoma cells. SW480 DNA re-replication, Hoechst DNA content imaging, 48 h. Potency, µM (doses to about 46.1 µM), without a hit: at the highest dose re-replication activation, hits mostly activators. 340,000 compounds, 1.8% hits. AID 624297; further: % of control where 0% means no effect; nearly all actives have a fitted effect of over 55% in size
#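 Per well, 250 cells were exposed to pinned compound for 48 hr. Nuclear DNA was visualised with Hoechst (40 min, 37 C) and total object intensity recorded by fluorescence scanning.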
# RORg inh: blocks mouse ROR gamma transcriptional activity. 310,000 compounds, 5.4% hits. Drosophila S2 Gal4-RORgamma UAS-luciferase reporter, 20 h. P51450. Potency, µM (top dose mostly 53.6 µM), for inactives: at the highest dose activity change, negative = inhibition, usual class: inhibitors; further: on the % scale 0 is the no-effect control and ±100 the full control effect; nearly all actives have a fitted effect of over 60% in size
# Target sequence (P51450 whole entry, looked up, the tested form may be a part): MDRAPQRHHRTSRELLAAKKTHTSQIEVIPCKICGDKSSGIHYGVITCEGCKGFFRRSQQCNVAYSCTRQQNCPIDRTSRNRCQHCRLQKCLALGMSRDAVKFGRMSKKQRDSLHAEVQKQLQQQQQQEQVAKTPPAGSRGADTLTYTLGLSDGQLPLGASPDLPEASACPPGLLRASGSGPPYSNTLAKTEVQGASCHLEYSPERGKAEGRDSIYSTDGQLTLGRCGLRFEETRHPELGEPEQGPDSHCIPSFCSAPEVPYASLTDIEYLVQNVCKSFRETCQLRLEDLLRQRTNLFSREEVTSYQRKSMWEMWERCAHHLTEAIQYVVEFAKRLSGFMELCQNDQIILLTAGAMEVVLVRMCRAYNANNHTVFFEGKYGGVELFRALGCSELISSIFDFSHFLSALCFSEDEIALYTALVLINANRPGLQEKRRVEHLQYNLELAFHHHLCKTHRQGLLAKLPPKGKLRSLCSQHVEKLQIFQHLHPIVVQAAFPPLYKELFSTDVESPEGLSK
#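 Read-out: Photinus luciferase luminescence; inhibitors lower reporter signal. Insect Schneider cells with Gal4-ROR gamma fusion under metallothionein promoter, UAS reporter; 700 uM final copper sulfate induction, 20 hr, ambient temperature.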
# Gal4-VP16 FLuc: Gal4-VP16 reporter inhibition counter-screen; Drosophila S2 Gal4-VP16 UAS-luciferase, luminescence, 20 h; Potency, µM (top dose mostly 53.6 µM), inactives show at the highest dose activity, negative = inhibition, hits mostly inhibitors; 310,000 compounds, 3.5% hits;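 further: Gal4-VP16 expression switched on by copper sulfate through the metallothionein promoter; on the % scale 0 is the no-effect control and ±100 the full control effect; nearly all actives have a fitted effect of over 50% in size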
# MCF10A rerep: inducers of DNA re-replication in MCF 10A breast cells; MCF 10A DNA re-replication, Hoechst nuclear intensity, 48 h; 350,000 compounds, 2.9% hits; Potency, µM (highest dose often 46.1 µM), for inactives: at the highest dose activity, positive = re-replication, most hits filed as activators; further: % of control where 0% means no effect; nearly all actives have a fitted effect of over 50% in size
# Active calls of the source: *; ? = inconclusive; . = no result given. In the library only some 10% were active in any assay of this set; here they are far more common. The call rests on the fitted dose curve; in most records, active means well fitted curve in the direction sought with a large enough effect; inconclusive means small, poorly fitted or top-dose-only effect, or another doubt; inactive means no such curve, though single readings can be large; an effect the other way counts as inactive or inconclusive. Potency means the concentration at half of the fitted maximal effect.
SMILES,ELG1 DNA repair,SW480 rerep,RORg inh,Gal4-VP16 FLuc,MCF10A rerep
COC(=O)C1=C(C)NC(=S)NC1c1ccc(OC(=O)c2ccco2)cc1 (stereo unspecified),7%,1%,-27%,-1%,13%
O=C(CN(Cc1ccco1)C(=O)Cn1nnc(-c2cccs2)n1)NCC1CCCO1 (stereo unspecified),-4%,-2%,15%,13%,-6%
CCOc1ccc2c(c1)n([O-])c1c([n+]2=O)CCCC1,?,-1%,13µM*,?,-3%
Oc1ccc(-c2nnc(SCC3CCCCC3)o2)cc1,?,2%,3.2µM*,8.9µM*,?
C=CCNC(=S)NNc1nc2c(c(=O)[nH]1)C1(CCCCC1)Cc1ccccc1-2,6%,?,1µM*,1.8µM*,23µM*
Cn1c(-c2c(N)n(CCCc3ccccc3)c3nc4ccccc4nc23)nc2ccccc21,?,16µM*,0.79µM*,2.8µM*,?
Cc1ccc(S(=O)(=O)N(CC(=O)Nc2cccnc2)c2cccc([N+](=O)[O-])c2)cc1,?,?,2%,-3%,23µM*
Cc1nc(SCC(=O)Nc2ccccc2Cl)c2c(C)c(C)sc2n1,?,2%,.,.,23µM*
CCC(=O)Nc1cccc(-c2ccc(N3CCN(C)CC3)nn2)c1,?,-11%,14µM*,?,?
COC(=O)c1ccc(NCCC(=O)O)cc1,1%,-9%,-21%,-28%,8%
C=CCc1c(C)nc(-c2ccccc2)nc1N/N=C/c1ccncc1,?,23µM*,-3%,-6%,25%
CCOC(=O)Cn1nc(C(F)F)c(Br)c1C,7%,2%,6%,-7%,-5%
Cn1c(CNC(=O)c2ccco2)nnc1SCCOc1ccccc1,3%,-5%,-21%,3%,-4%
O=C(c1ccco1)N(CCCN1CCOCC1)c1nc(-c2ccc(F)cc2)cs1,9.2µM*,?,-27%,5%,3%
COc1ccccc1CN(Cc1nc2ccccc2c(=O)[nH]1)C(=O)Nc1ccc(C)cc1,?,1%,?,1%,2%
Cc1cc(C(=O)CCl)c(C)n1CCc1ccc(F)cc1,0%,8%,?,-86%,?
CNC(=O)c1nnsc1S(=O)(=O)c1ccc(Cl)cc1,?,1µM*,0.56µM*,0.4µM*,1.5µM*
COc1ccc(NC(=O)CSC2CC(=O)N(c3ccc4c(c3)OCCO4)C2=O)cc1 (stereo unspecified),14%,-18%,?,5µM*,0%
Cc1cc(=O)c2c(O)c3c(O)cc(O)c4c5c(O)cc(O)c6c(O)c7c(=O)cc(C)c8c1c2c(c34)c(c65)c78,.,.,-21%,-18%,.
O=C(CCN1C(=O)C2CC=CCC2C1=O)Nc1ccc(S(=O)(=O)N2CCCCC2)cc1 (stereo unspecified),-2%,0%,.,.,0%
Cc1cc(Nc2cccc([N+](=O)[O-])c2)c2ccccc2n1,-12%,-27%,20%,-2%,?
CN(C)CCCN(C(=O)CCS(=O)(=O)c1ccccc1)c1nc2cc3c(cc2s1)OCO3,?,?,11µM*,16µM*,5.2µM*
CC(C)(C)c1ccc(C(=O)NCCC(=O)NNC(=O)COc2ccc(F)cc2)cc1,?,-16%,.,.,10%
CCOc1ccc(-c2cnc3n2CCCCC3)cc1,-4%,1%,11µM*,?,9%
CC12CCCCC1N(O)C(=O)C(=O)N2O (stereo unspecified),16%,-2%,-26%,2%,-5%
SMILES,ELG1 DNA repair,SW480 rerep,RORg inh,Gal4-VP16 FLuc,MCF10A rerep
COCOc1cc(OC)ccc1C(=O)/C=C/c1cccc(C(F)(F)F)c1,.,.,5%,-11%,.
Cc1cc(Nc2ccc([N+](=O)[O-])cc2)c2ccccc2n1,7%,71%,?,?,2.6µM*
NC(=O)Cc1ccc(Nc2nnc(-c3ccccc3)c3ccccc23)cc1,15%,3%,?,22µM*,-7%
CCOC(=O)c1sc(NC(=O)CSc2nnnn2-c2ccc(C)c(C)c2)nc1C,-1%,1%,-10%,0%,5.8µM*
Cc1cc(C(C)(C)C)cc(C)c1Cn1c2[n+](c3ccc(C(F)(F)F)cc31)CCCCC2,15µM*,-10%,?,?,?
N#CC(C#N)=C1C=CC=CN1/C(=C\c1ccco1)C(=O)c1ccc(Br)cc1,?,4.6µM*,3.5µM*,1.3µM*,3.3µM*
Cn1cc(C(=O)c2ccc(Cl)cc2Cl)cc1C(=O)N/N=C(\N)COc1cccc(C(F)(F)F)c1,?,11%,2.2µM*,2µM*,17%
CO/N=C\CC(=O)Nc1ccc(Cl)cc1Cl,7%,7.3µM*,-1%,-10%,16µM*
Cc1ccc(C2(C)NC(=O)N(CC(=O)Nc3ccc(-c4nc5ccc(C)cc5s4)cc3)C2=O)cc1 (stereo unspecified),?,636%,?,-24%,18µM*
CC(C)c1ccccc1NC(=O)COC(=O)/C=C/c1cccc([N+](=O)[O-])c1,16%,-3%,3%,-11%,?
COc1ccc(C(C)=O)cc1CSc1nnc(-c2ccncc2)n1C,-6%,-16%,0%,-5%,1%
COc1ccc(NC(=O)c2ccccc2Oc2ccccc2)c(OC)c1,-9%,3%,-12%,1%,26µM*
COCCN1CCN(C(=O)c2ccc3nc(Cc4ccc(OC)c(OC)c4)oc3c2)CC1,16%,?,?,7.1µM*,17%
Cc1ccc(S(=O)(=O)N2CCN(c3ccnc4cc(Cl)ccc34)CC2)cc1,?,-19%,?,16µM*,13%
Nc1ccc2c(c1)Cc1c(F)cccc1-2,.,1%,.,.,-5%
O=C1NCC(c2ccccc2)C1C(=O)N/N=C\c1ccc(-c2cccc(Cl)c2Cl)o1 (stereo unspecified),?,0%,-16%,-25%,?
Cc1nn(-c2ccccc2)c(C)c1NC(=O)COc1cc(F)ccc1[N+](=O)[O-],?,-7%,.,.,2%
O=S(=O)(c1ccccc1)N1CCN(S(=O)(=O)c2ccccc2)C1,1%,-8%,5%,9%,-7%
Fc1ccc(/C=C2\CCCC3=C2Nc2ncnn2C3c2ccc(F)cc2)cc1 (stereo unspecified),4.6µM*,23µM*,6%,-7%,5.8µM*
COC(=O)[C@@]1(Cc2ccc(F)cc2)[C@H]2c3cc(C(=O)N(C)C)n(Cc4cc(F)c(F)c(F)c4)c3C[C@H]2CN1C(=O)c1ccccc1,.,.,-2%,-5%,.
CC(=O)Nc1ccc(NC(=S)NC(=O)c2ccc(C(C)(C)C)cc2)cc1,.,17%,?,-5%,16%
O=C(COc1ccccc1Cl)Nc1ccc2[nH]c(=O)[nH]c2c1,-1%,-7%,.,.,0%
Cc1cccc(OCCN2C(=O)C(=O)c3cc(C)ccc32)c1,-11%,?,19%,-9%,18µM*
